USP30 inh: human USP30 deubiquitinase inhibition; Q70CQ3; purified USP30, Ub-rhodamine cleavage fluorescence; inhibition, % at 25 µM; hit rate 5.3% among 47,000; AID 1645860
USP28 block: blocks human USP28 ubiquitin-rhodamine cleavage; Q96RU2; hit rate 3% among 47,000; purified USP28, Ub-rhodamine cleavage fluorescence, 30 min; inhibition, % at 25 µM
USP17 inh: human USP17-like deubiquitinase inhibition. A8MUK1. purified USP17, Ub-rhodamine cleavage fluorescence, 3 h. inhibition, % at 50 µM. hit rate 6.5% among 47,000. AID 1645855
Target sequence (A8MUK1 whole entry, looked up): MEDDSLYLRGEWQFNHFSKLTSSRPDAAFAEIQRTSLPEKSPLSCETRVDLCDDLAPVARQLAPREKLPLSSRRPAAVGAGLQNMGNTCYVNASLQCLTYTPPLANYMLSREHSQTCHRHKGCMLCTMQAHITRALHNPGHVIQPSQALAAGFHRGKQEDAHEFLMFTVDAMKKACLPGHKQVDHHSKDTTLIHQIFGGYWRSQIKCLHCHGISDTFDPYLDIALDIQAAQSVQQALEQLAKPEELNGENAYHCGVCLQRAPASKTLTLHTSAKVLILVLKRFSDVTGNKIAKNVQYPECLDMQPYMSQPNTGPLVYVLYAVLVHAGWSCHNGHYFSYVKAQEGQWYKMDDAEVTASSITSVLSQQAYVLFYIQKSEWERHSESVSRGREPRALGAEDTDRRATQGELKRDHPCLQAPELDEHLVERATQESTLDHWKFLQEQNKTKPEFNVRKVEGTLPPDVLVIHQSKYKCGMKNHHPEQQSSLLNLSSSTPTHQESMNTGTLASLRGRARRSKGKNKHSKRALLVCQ
USP8 inh: human USP8 deubiquitinase inhibition. P40818. purified USP8, Ub-rhodamine cleavage fluorescence, 30 min. inhibition, % at 20 µM. hit rate 4.2% among 47,000. AID 1645853
An asterisk follows results filed as active. Rows were chosen to be rich in hits. Some 14% of all compounds tested hit in one or more screens of this group. Cut-off read from the data, not from the text of the source: active = inhibition above about 30%; inactive = the rest.

O=C1CC(C(=O)Nc2ccccc2F)n2ncc(-c3ccccc3)c2N1 (stereo not given) was read as USP30 inh 8.2, USP28 block 18.3, USP17 inh 43.7* and USP8 inh 23.3.
Screening Fc1ccc(-c2cn3c4ccccc4n(Cc4ccc(Cl)cc4)c3n2)cc1 returned USP30 inh -11.9, USP28 block 28.8, USP17 inh 45.7* and USP8 inh 62.2*.
Screening CC(=O)c1cccc(NC(=O)c2cc3cccnc3n(C)c2=O)c1 returned USP30 inh -52.6, USP28 block -11.1, USP17 inh 6.3 and USP8 inh -13.7.
Screening CC(=O)Nc1ccc(NC(=O)C2(c3ccc(Cl)cc3)CCC2)cc1 returned USP30 inh 15.8, USP28 block -1.1, USP17 inh 45.1* and USP8 inh -0.7.
For Cc1cccc(N2CCn3c2nc2c3c(=O)n(CCN3CCOCC3)c(=O)n2C)c1 the results were USP30 inh 37.5*, USP28 block 11.9, USP17 inh 5.3 and USP8 inh 1.5.
`CN1CCN(c2ccccc2NC(=O)c2cc3c(s2)-c2ccccc2SC3)CC1` gave USP30 inh -2.1, USP28 block -1.7, USP17 inh -1.5 and USP8 inh 9.3.
For CC[C@H](C)C[C@H]1CC[C@](O)([C@](C)(O)C(=O)N[C@@H]2C(=O)N3NCCC[C@@H]3C(=O)N(O)[C@@H](C)C(=O)NCC(=O)N3NCCC[C@H]3C(=O)N(O)[C@H](C)C(=O)O[C@H]2C(C)C)O[C@@H]1C the results were USP30 inh 60.8*, USP28 block 48.5*, USP17 inh 41.4* and USP8 inh -0.4.
Screening O=C(Nc1ccc2c(c1)OCCO2)Nc1ccccc1OCc1cc(=O)n2ccccc2n1 returned USP30 inh -3.9, USP28 block 8.3, USP17 inh 4.3 and USP8 inh -8.4.
Screening COc1ccc(/C=C/c2cc(OC)cc(=O)o2)cc1 returned USP30 inh 32.3*, USP28 block 17.4, USP17 inh 30.1* and USP8 inh 5.2.
`Cn1cncc1-c1nnc([C@H]2CCN(Cc3cccc(C#N)c3)C2)o1` gave USP30 inh 1.7, USP28 block 4.3, USP17 inh -34.0 and USP8 inh -17.2.
For Cn1c(=O)/c(=C/c2ccccc2)[nH]c(=O)/c1=C/c1ccccc1 the results were USP30 inh 20.2, USP28 block 7.0, USP17 inh 56.3* and USP8 inh 5.0.
For Fc1ccc(-c2cnc(NCc3ccc(Cl)cc3)nc2)cc1 the results were USP30 inh 5.5, USP28 block 7.4, USP17 inh 8.3 and USP8 inh 16.5.
For CCc1cccc(NC(=O)N2CCC(CC(=O)N3CCCCC3)CC2)c1 the results were USP30 inh 11.6, USP28 block 3.2, USP17 inh -10.5 and USP8 inh 0.1.
For COc1cc(C(=O)N2CCNC(=O)CC2c2ccccc2)ccc1C (stereo not given) the results were USP30 inh 6.2, USP28 block 5.2, USP17 inh 5.1 and USP8 inh -3.1.
For CCCn1c(=O)c2cc(C(=O)Nc3ccccc3)nn2c2ccccc21 the results were USP30 inh 0.0, USP28 block -2.2, USP17 inh 30.6* and USP8 inh -14.9.
Screening COc1cccc(-n2nnc(C(=O)Nc3ccc(C)c(C)c3)c2C)c1 returned USP30 inh 6.2, USP28 block 58.4*, USP17 inh 16.4 and USP8 inh 13.1.
Screening CC(C)=CCC[C@](C)(O)[C@H]1CC[C@]2(C)[C@@H]1CC[C@@H]1[C@@]3(C)CCC(=O)C(C)(C)[C@@H]3CC[C@]12C returned USP30 inh 22.8, USP28 block 8.7, USP17 inh 15.2 and USP8 inh 18.9.
CC(C)(C)c1ccc(C(=O)Nc2ccc3c(c2)CC(=O)N3)cc1 was read as USP30 inh -26.3, USP28 block 22.7, USP17 inh -9.3 and USP8 inh 17.2.
CC(=O)N1CC[C@@H]2Oc3ccccc3S(=O)(=O)N(Cc3ccccc3)[C@H]2CC1 was read as USP30 inh 8.5, USP28 block 3.3, USP17 inh -0.9 and USP8 inh 1.3.
Screening Cc1cc(C)c(NC(=O)CSC2=C(C#N)C(c3ccc(C)o3)C3=C(CCCC3=O)N2)c(C)c1 (stereo not given) returned USP30 inh 35.4*, USP28 block 31.4*, USP17 inh 19.2 and USP8 inh -25.9.
`Cc1ccc2nc(-c3ccc(NC(=O)COC(=O)CCC(=O)c4ccc(F)cc4)cc3)sc2c1` gave USP30 inh -41.3, USP28 block -17.0, USP17 inh -4.9 and USP8 inh -0.2.
Screening COc1cc(C)ccc1-n1c(-c2ccc(F)cc2)cn2c3c(=O)n(C)c(=O)n(C)c3nc12 returned USP30 inh 39.3*, USP28 block 2.1, USP17 inh 42.9* and USP8 inh 9.0.
`N#C/C(=C\c1ccc(Br)cc1)c1nnc2n1CCCCC2` gave USP30 inh 2.0, USP28 block -9.0, USP17 inh -5.8 and USP8 inh -9.8.
COc1ccc(C(CC(=O)NCc2cccc(OC)c2)n2cccc2)cc1 (stereo not given) was read as USP30 inh 11.3, USP28 block 1.3, USP17 inh 37.7* and USP8 inh -2.1.
`Cc1noc(C)c1-c1ccc(S(=O)(=O)Nc2ccccc2F)cc1` gave USP30 inh 1.7, USP28 block -3.2, USP17 inh 0.1 and USP8 inh 5.3.
`CCCc1nc2sc3c(NCCC(C)C)ncnc3c2c2c1CCC2` gave USP30 inh -16.0, USP28 block 28.9, USP17 inh -23.1 and USP8 inh -4.8.
Screening COc1ccc(NC(=O)Cn2cc(C(=O)c3ccc(OC)cc3)c(=O)c3cc4c(cc32)OCCO4)cc1 returned USP30 inh 10.2, USP28 block 7.2, USP17 inh 6.2 and USP8 inh 44.4*.
CN1c2ccccc2CN(C(=O)c2ccccc2)CC1Cc1ccccc1 (stereo not given) was read as USP30 inh -259.0, USP28 block -57.7, USP17 inh -57.1 and USP8 inh -25.2.
Screening Cc1noc(-c2cc3c(ccc4ccccc43)oc2=O)n1 returned USP30 inh -15.7, USP28 block 13.0, USP17 inh 42.2* and USP8 inh -10.8.
Cc1ccccc1CNC(=O)c1nnc(C(=O)Nc2ccc(F)cc2)s1 was read as USP30 inh 39.3*, USP28 block 18.9, USP17 inh 11.4 and USP8 inh 5.7.
For CC1NC(=O)C2(CCN(C(=O)Nc3ccc(F)cc3)CC2)NC1=O (stereo not given) the results were USP30 inh 14.5, USP28 block 4.2, USP17 inh 4.7 and USP8 inh 2.5.
`COc1cccc(-c2cc(CC(=O)NCc3c(F)cccc3F)no2)c1` gave USP30 inh 27.5, USP28 block 18.0, USP17 inh 44.8* and USP8 inh 28.1.
O=C1NCCCCCN1C(=O)c1ccccc1 was read as USP30 inh 19.1, USP28 block 7.3, USP17 inh 6.7 and USP8 inh -0.4.
Screening CCC(=O)N1CCCC1c1cc(Nc2ncccn2)nc(C)n1 (stereo not given) returned USP30 inh 24.0, USP28 block 10.5, USP17 inh 15.9 and USP8 inh 17.0.
For Cc1cc(-c2nnc(C3CCC3)o2)c(C)n1CC(=O)NCc1ccccc1 the results were USP30 inh -31.5, USP28 block -9.5, USP17 inh -10.8 and USP8 inh -3.7.

Assay outcomes: PubChem, Buhrlage Lab, Dana-Farber Cancer Institute and Novartis Institutes for BioMedical Research (Cambridge, Mass)
